# According to PubChem BioAssay AID588342 (National Center for Advancing Translational Sciences (NCATS), 2011):
# Screen size: about 360,000 compounds; about 25,000 (6.9%) were called active. Where a call stands in place of a potency, no number is given. Another 9% or so got no clear call; they are omitted. The sample holds actives, similar compounds and a random draw of the others, so the mix is not that of the screen. The call rests on the fitted dose curve; in most records, active means well fitted inhibition curve with a large enough effect; inconclusive means small, poorly fitted or top-dose-only effect; inactive means flat fitted curve, though single readings scatter.
# Target: Luciferin 4-monooxygenase (Photinus pyralis) (UniProt P08659)
# Experiment: qHTS profiling assay for firefly luciferase inhibitor/activator using purifed enzyme and Km concentrations of substrates (counterscreen for miR-21 project); further: nearly all actives have a fitted effect of over 55% in size
# Conditions: purified FLuc, luminescence inhibition; series mostly up to 57.5 µM
# Outline: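 Purified P. pyralis luciferase (10nM final) with 10uM D-luciferin and 10uM ATP (Km levels) in 50mM Tris acetate pH 7.5, 10mM Mg acetate, 0.01% Tween-20, 0.05% BSA; qHTS 6-point titration, ~60 µM downward; luminescence read.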
# Potency means the concentration at half of the fitted maximal effect.
# Luciferin 4-monooxygenase (Photinus pyralis), sequence (P08659 whole entry, looked up): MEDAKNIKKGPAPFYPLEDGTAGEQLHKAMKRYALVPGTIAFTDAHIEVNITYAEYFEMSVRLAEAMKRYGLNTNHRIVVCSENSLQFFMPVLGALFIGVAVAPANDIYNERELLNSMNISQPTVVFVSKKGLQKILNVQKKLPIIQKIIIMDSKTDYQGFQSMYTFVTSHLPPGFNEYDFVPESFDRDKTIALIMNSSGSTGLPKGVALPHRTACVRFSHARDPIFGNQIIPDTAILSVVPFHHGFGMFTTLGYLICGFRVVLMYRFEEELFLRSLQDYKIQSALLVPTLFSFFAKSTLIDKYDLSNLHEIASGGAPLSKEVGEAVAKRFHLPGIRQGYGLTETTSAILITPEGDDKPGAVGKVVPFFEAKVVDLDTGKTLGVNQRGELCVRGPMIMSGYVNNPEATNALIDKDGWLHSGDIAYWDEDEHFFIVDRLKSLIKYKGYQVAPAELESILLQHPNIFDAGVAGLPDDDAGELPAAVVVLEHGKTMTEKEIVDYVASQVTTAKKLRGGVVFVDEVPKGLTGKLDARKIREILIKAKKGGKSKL
row,Structure (SMILES),Potency
1,COCCOC(=O)c1[nH]c2c(c1C)C(=O)CC(c1ccc(OC)cc1)C2 (stereo not given),inactive
2,CCCC(=O)NC(=S)Nc1ccc(CN2CCOCC2)cc1,inactive
3,Cc1ccc(S(=O)(=O)N2CCC(C(=O)OCC(=O)N3CC(=O)Nc4ccccc43)CC2)cc1,inactive
4,O=C(COC(=O)c1ccc(O)cc1O)NNC(=O)c1cccs1,inactive
5,O=C(c1cc(COc2c(F)cccc2F)on1)N1CCSCC1,19 µM (active)
6,CSc1nn(Cc2cccc(C)c2)c(N)c1S(=O)(=O)c1ccccc1,inactive
7,Cc1ccc(S(=O)(=O)CCC(=O)OCC(=O)N(C)C2CCS(=O)(=O)C2)cc1 (stereo not given),inactive
8,Cn1cc(S(=O)(=O)N2CCCCCC2)cc1C(=O)N1CCN(c2ccc(F)cc2)CC1,inactive
9,CCOC(=O)c1ccc(NC(=O)CCS(=O)(=O)c2ccc3c(c2)oc(=O)n3C)cc1,inactive
10,Cc1ccc(N(CC(=O)NCC(C)c2ccccc2)S(=O)(=O)N(C)C)cc1 (stereo not given),inactive
11,Cc1noc(C)c1COc1ccc2ccc(=O)oc2c1,inactive
12,COc1ccc(NC(=O)CN2CCCN(Cc3ccccc3)S2(=O)=O)cc1,inactive
13,Cc1noc(/C=C/N(C)C)c1S(=O)(=O)N1CCCC(C(=O)Nc2cccc(F)c2)C1 (stereo not given),inactive
14,CCOc1ccc(S(=O)(=O)N2CCC(C(=O)NCC(=O)Nc3cccc(Cl)c3C)CC2)cc1,inactive
15,COC(=O)NNC(=O)C1CCC(C)CC1 (stereo not given),inactive
16,O=C(Nc1nnc(-c2ccccc2)o1)c1cc(-c2cccs2)nc2ccccc12,19 µM (active)
17,O=C(CCNC(=O)c1ccc(Br)cc1)NCCCc1ccccc1,inactive
18,CC(=O)c1sc(NC(=O)C2=NN(c3ccccc3)C(=O)CC2)nc1C,inactive
19,CCOC(=O)c1c(NC(C)=O)c2c3c(sc2n1Cc1c(C)cc(C)cc1C)CCCC3,inactive
20,Cc1ccc2c(c1)c1ncn(Cc3ccc(F)cc3)c(=O)c1n2C,inactive
21,Cc1ccccc1NC(=O)Cn1c(=O)n(Cc2ccco2)c(=O)c2ccc(C(=O)NC3CCCC3)cc21,inactive
22,CC(C(=O)N(C)CC(=O)Nc1ccccc1C(F)(F)F)N1C(=O)c2ccccc2C1=O (stereo not given),inactive
23,CCOCCCNC(=O)c1c(NC(=O)Cc2coc3ccc(C)cc23)sc2c1CCC2,inactive
24,COc1ccc(/C=C/C(=O)N2CCCC2)cc1OC,inactive
25,Cc1ccc(C2C=C(c3ccc(Cl)cc3)Nc3nc(NC(=O)CCC(=O)O)nn32)cc1 (stereo not given),inactive

row,Structure (SMILES),Potency
1,COc1cccc(N(CC(=O)Nc2cccc(F)c2)S(C)(=O)=O)c1,inactive
2,O=C(Nc1ccccc1Cl)c1ccc2nsnc2c1,19 µM (active)
3,COc1cccc(/C(C)=N/Nc2ncc(Cl)cc2Cl)c1,19 µM (active)
4,COc1ccc(NC(=O)c2sc(N3CCOCC3)nc2-c2ccccc2)c(OC)c1,inactive
5,O=C(Nc1ccc(N2CCN(C(=O)C3CC3)CC2)cc1)c1cccs1,inactive
6,O=C(CN1CCN(c2ccccc2O)CC1)NC(=O)NCc1ccccc1,inactive
7,COCCn1c(C)cc(C(=O)CSc2nnc(C3CC3)n2C2CC2)c1C,19 µM (active)
8,CC(=O)Nc1ccc(Oc2ccc3c(c2)C(=O)NC3=O)cc1,inactive
9,COc1ccc(NC(=O)CSc2nccn2C2CCCC2)cc1OC,inactive
10,O=C(CSc1nc2ccccc2o1)N/N=C/c1ccccc1C(=O)O,inactive
11,COCCCN(C(=S)Nc1c(C)cc(C)cc1C)C(C)c1ccncc1 (stereo not given),inactive
12,COc1ccc(CC(=O)Nc2ccc3c(c2)CCC3)cc1S(=O)(=O)N1CCOCC1,inactive
13,CCOc1ccc(NC(=O)c2cc(S(=O)(=O)N3CCCC3)c[nH]2)cc1,inactive
14,CCOC(=O)c1cn[nH]c1NC(=S)Nc1ccccc1,2.13 µM (active)
15,CCCOc1ccc(NC(=O)CC2C(=O)N(c3ccccc3)C(=O)N2Cc2ccco2)cc1 (stereo not given),inactive
16,CC(=O)NS(=O)(=O)c1ccccc1,inactive
17,O=C(OCc1ccc([N+](=O)[O-])cc1)c1ccccn1,inactive
18,Clc1ccccc1CSc1nncn2c1cc1occc12,inactive
19,COc1cc(Cl)ccc1OCc1cc(C(=O)N(C)CCc2c(C)n[nH]c2C)no1,inactive
20,CCc1ccccc1NC(=O)c1ccc(F)c(S(=O)(=O)NC2CCCCCC2)c1,inactive
21,COC(=O)c1cc(S(=O)(=O)N2CCN(c3cc(Cl)ccc3C)CC2)c[nH]1,inactive
22,COC(=O)c1sc2ncccc2c1-n1c(C)ccc1C,inactive
23,Cc1ccc(NC(=O)NC2CCCCC2)cc1S(=O)(=O)N1CCOCC1,inactive
24,CCCN1C(=O)C(Cc2nc3ccccc3c(=O)n2-c2ccccc2)c2cc(C)ccc21 (stereo not given),inactive
25,CC1(c2nnc(Cc3ccccc3)o2)CC(c2ccccc2F)=NO1 (stereo not given),inactive

row,Structure (SMILES),Potency
1,COc1ccccc1CNC(=O)C(=O)NCC(c1ccco1)S(=O)(=O)c1ccc(F)cc1 (stereo not given),inactive
2,COc1ccccc1OCC(=O)OCn1c(SC)nnc(C)c1=O,inactive
3,COc1ccc(NS(=O)(=O)c2cc(NC(=O)COc3ccccc3F)ccc2OC)cc1,inactive
4,CCOC(=O)C1CCN(c2c(Nc3cc(C)cc(C)c3)c(=O)c2=O)CC1,inactive
5,O=C(COc1ccccc1Cl)N1CCCCCCC1,inactive
6,COc1ccc(S(=O)(=O)/N=C2\C=C(NS(=O)(=O)c3ccccc3)C(=O)c3ccccc32)cc1,15.1 µM (active)
7,Cc1ccc(S(=O)(=O)N(C)CC(=O)OCC(=O)Nc2ccccc2)cc1,inactive
8,O=C(COc1coc(CN2CCN(c3ccccc3)CC2)cc1=O)Nc1ccccc1F,inactive
9,CCN(CC)CCn1c(/N=C/c2cc(Br)ccc2O)nc2ccccc21,inactive
10,CCCC(=O)Nc1ccc2c(c1)nc(CCNC(=O)c1ccco1)n2C,inactive
11,CC(C)c1ccc(Cn2c(COc3ccccc3)nc3ccccc32)cc1,19 µM (active)
12,CCN(CC)C(=O)CSc1ncnc2c1cnn2-c1ccccc1,16.9 µM (active)
13,CCc1ccc(NC(=O)C(=O)NNC(=O)c2cccs2)cc1,16.9 µM (active)
14,Cc1ccc(NC(=O)C(=O)NCc2ccc(/C=N/NC(=O)c3c(C)nc4cc(C)ccn34)o2)cc1,2.13 µM (active)
15,OC(c1nc2ccc(F)cc2[nH]1)C(O)c1nc2ccc(F)cc2[nH]1 (stereo not given),inactive
16,O=C(N/N=C/c1ccsc1)c1cc(O)cc(O)c1,21.3 µM (active)
17,O=c1c2ccccc2ncn1/N=C/c1ccccc1,1.69 µM (active)
18,COC(=O)C1=CO[C@@H](O[C@@H]2O[C@H](CO)[C@@H](O)[C@H](O)[C@H]2O)C2C1C[C@H](O)[C@@H]2C (stereo not given in full),inactive
19,C/C(=N\NC(=O)c1cc(-c2ccc(O)cc2)nc2ccccc12)c1cccnc1,6.01 µM (active)
20,COc1cccc(CN(C)C(=O)CC23CC4CC(CC(C4)C2)C3)c1OC,inactive
21,CCc1cc2c(=O)c(-c3ccc(F)cc3)c(C(F)(F)F)oc2cc1OCC(=O)O,inactive
22,O=C(Nn1c(SCc2ccc([N+](=O)[O-])cc2)nc2ccccc2c1=O)c1ccc(F)cc1,16.9 µM (active)
23,CCCc1nc2c(c(=O)c3ccccc3n2C)c(=O)n1-c1cc(C)cc(C)c1,15.1 µM (active)
24,COc1ccc(CCN2C(=O)N(c3cccc(OC)c3)C(=O)C2CC(=O)Nc2ccccc2)cc1 (stereo not given),inactive
25,CC1(C)CC(=O)C=C(c2ccc3ncccc3c2)C1,inactive

row,Structure (SMILES),Potency
1,Oc1ccc(-c2cccc(-c3ccc(O)cc3)c2)cc1,16.9 µM (active)
2,CN(C)C(=O)COC(=O)c1cccc(S(=O)(=O)N2CC3(C)CC2CC(C)(C)C3)c1 (stereo not given),inactive
3,O=C(CCS(=O)(=O)c1ccccc1Cl)Nc1ccc(S(=O)(=O)Nc2ncccn2)cc1,inactive
4,CCOc1ccc(NC(=O)CN(C)C(=O)c2cccc(S(=O)(=O)N3CCCC3)c2)cc1OCC,inactive
5,N#Cc1cccc(NC(=O)C2CCCN(C(=O)c3ccc(Cl)cc3)C2)c1 (stereo not given),inactive
6,O=C(NC1CC1)c1cccc(Br)c1,inactive
7,COC(=O)C1=C(c2ccccc2)c2ccccc2S(=O)(=O)N1CC(=O)Nc1ccccc1C(F)(F)F,inactive
8,C1=C(CCNc2ncnc3c2cnn3-c2ccccc2)CCCC1,3.38 µM (active)
9,CC(C)OC(=O)CN1C(=O)C(=O)c2ccccc21,inactive
10,O=C(Nc1nc2ccc(F)cc2s1)c1nc(SCc2ccccc2F)ncc1Cl,inactive
11,O=C(Nc1ccccc1)O/N=C1/CCCc2occc21,16.9 µM (active)
12,CCN(c1ccc(Cl)cc1)S(=O)(=O)c1nnc(NC(=O)c2ccco2)s1,inactive
13,Cc1ncc(CC(=O)n2cc(C(=O)c3cc(Cl)ccc3O)cn2)s1,inactive
14,O=C(Nc1ccccc1)OCc1cn(-c2ccc(Cl)cc2)nn1,inactive
15,O=C(NCc1ccc(Cl)cc1)c1ccc2c(c1)nnn2C1CCCC1,inactive
16,CC(=O)Nc1cccc(C(=O)OCC(=O)NCc2cc(C)c(O)c(C)c2)c1,15.1 µM (active)
17,O=C(c1ccc(S(=O)(=O)N2CCOCC2)cc1)N1CCN(c2ccccc2)CC1,inactive
18,CC(C)c1cc(C(N)=O)c(NC(=O)c2cccc(COc3ccc(Br)cc3)c2)s1,19 µM (active)
19,COc1ccc2oc(=O)c(C(=O)N3CCN(c4ccccc4F)CC3)cc2c1,inactive
20,CC(=O)COc1ccc2c(-c3ccccc3)cc(=O)oc2c1,16.9 µM (active)
21,Cc1ccccc1CNC(=O)c1ccc(NC(=O)N2CCCCc3ccccc32)cc1,inactive
22,O=S(=O)(NC1CCN(S(=O)(=O)c2ccc3c(c2)OCCO3)CC1)c1c(F)cccc1F,inactive
23,C=CCNC(=S)N1CCN(CCN=Cc2c(C)[nH]n(-c3ccc([N+](=O)[O-])cc3)c2=O)CC1,inactive
24,COc1ccccc1C(=O)Nc1c(C(=O)Nc2ccc(C)cc2)oc2ccccc12,inactive
25,Cc1ccc(C)c(Cn2c(CCCNC(=O)C3CCCCC3)nc3ccccc32)c1,inactive
